Bioassay records as filed in PubChem BioAssay.
USP28 block – inhibitors of human USP28 deubiquitinase; Q96RU2; purified USP28, Ub-rhodamine cleavage fluorescence, 30 min; inhibition, % at 25 µM; 47,000 tested, 3% active; AID 1645857
USP17 block – inhibitors of human USP17 deubiquitinase | A8MUK1 | purified USP17, Ub-rhodamine cleavage fluorescence, 3 h | inhibition, % at 50 µM | 47,000 tested, 6.5% active
USP30 inh – blocks human USP30 ubiquitin-rhodamine cleavage; Q70CQ3; purified USP30, Ub-rhodamine cleavage fluorescence; inhibition, % at 25 µM; 47,000 tested, 5.3% active; AID 1645860
The depositor's hits bear a star; . = not tested or not shown. Only some compounds are listed: those with a hit (about 11% of all), similar ones and a draw of the others. Rule as the data show it: active = inhibition above about 30%; inactive = the rest.

SMILES	USP28 block	USP17 block	USP30 inh
CC(Nc1ncnc2sccc12)c1ccccn1 (configuration not stated)	-0.1	-4.2	-18.8
Cc1nccc(C2CCCN2C(=O)c2ccc(-n3cccn3)nc2)n1 (configuration not stated)	-6.1	-5.3	-0.3
CCn1c(CCc2ccc(NC(=O)c3ccccn3)cc2)nc2ccccc21	.	-0.8	.
Cc1cccc(C(=O)N2C[C@@H]3CC[C@H](Oc4ccccc4F)[C@@H]3C2)n1	4.4	-0.5	11.7
COc1ccc(C(=O)CC(=O)C(=O)Nc2ccc(F)cc2)cc1	6.7	3.5	-10.8
FC(F)(F)c1cccc(Nc2nnc(-c3cccnc3)s2)c1	-2.4	50.2*	21.7
COc1ccc(Cl)cc1NC(=O)Cn1c(=O)n(CCCCC(=O)NCCc2ccccc2)c(=O)c2ccccc21	1.3	13.8	5.0
CC1CCN(C(=O)CCS(=O)(=O)c2ccc3c(c2)NC(=O)CCS3)CC1	-6.1	-30.5	-32.2
CN(CCc1noc(-c2ccccc2Cl)n1)C(=O)c1ccc(C#N)cc1	12.6	18.5	31.0*
CCC1=C(c2ccc(C)cc2)S(=O)(=O)NC1=NCC(=O)NCc1ccc(OC)cc1	-11.1	-11.1	-6.3
COc1ccc(-c2cc3nc([C@@H](C)NC(=O)c4ccc5c(c4)OCO5)nn3cn2)cc1	63.7*	19.2	85.2*
CCCc1nc2c(c(=O)n1CC(=O)NCC1CCCO1)CCN(Cc1ccccc1)C2 (configuration not stated)	-0.4	0.4	-10.3
